Our source for the Potency values is PubChem BioAssay (NCATS).

Several values for one entry are separate records, joined by “and”; a condition that tells them apart may be missing. Equal values may be shown once. Records with an inconclusive call do not appear. Where a call stands in place of a potency, no number is given. Activity calls are given as the source filed them. Calls come from the whole dose curve; as a rule, active = well fitted curve in the direction sought with a large enough effect; inconclusive = small, poorly fitted or top-dose-only effect, or another doubt; inactive = no such curve, though single readings can be large; an effect the other way counts as inactive or inconclusive.
Note: nearly all actives have a fitted effect of over 70% in size.
Potency is the fitted concentration of half-maximal effect.

The nature of one assay: Primary qHTS for inhibitors of nuclear receptor binding SET domain protein 2 (NSD2) in an isogenic RCH-ACV NSD2 p.E1099K mutant (9B) (AID 1645876). As to conditions: RCH-ACV NSD2 E1099K (9B) viability, CellTiter-Glo, 72 h; series mostly up to 44.9 µM.
Turning to `C=C1C[C@@H]2[C@H](CC[C@]3(C)C(=O)CC[C@@H]23)[C@@]2(C)C=CC(=O)C=C12`, the Potency is 16.8 µM (active) and 26.3 µM (active).

On to `C[C@]12C/C(=C/O)C(=O)C[C@@H]1CC[C@@H]1[C@@H]2CC[C@@]2(C)[C@H]1CC[C@]2(C)O`, for which the Potency is 13.3 µM (active).

As to `N#CC(C#N)=Cc1ccc(O)c(O)c1`, the Potency was 9.44 µM (active).

With `CC[N+](CC)(CC)CC`, the Potency result is “inactive”.

Take `Cc1ccc2c(c1)C1CN(C)CCC1N2` (centres undefined): the Potency result was “inactive”.

Consider `CC(C)(N)Cc1ccc(Cl)cc1`, for which the Potency result was “inactive”.

Consider `O=c1oc2ccccc2c(O)c1C(CC(O)c1ccc(-c2ccc(Br)cc2)cc1)c1ccccc1` (centres undefined), for which the Potency entry was “inactive”.

Regarding `CC(C)(C)CC(C)(C)c1ccc(O)cc1`, the Potency is 24.3 µM (active).

Take `CC(C)=CC1C(C(=O)OCc2cccc(Oc3ccccc3)c2)C1(C)C` (centres undefined): the Potency result was “inactive”.

On to `CC(C)(C)NCC(O)c1cc(Cl)c(N)c(Cl)c1` (centres undefined), for which the Potency result was “inactive”.

In the case of `CC1NCCOC1c1ccccc1` (centres undefined), the Potency entry is “inactive”.

For the molecule `C[C@H]1O[C@@H](O[C@H]2[C@@H](O)C[C@H](O[C@H]3[C@@H](O)C[C@H](O[C@H]4CC[C@@]5(C)[C@H](CC[C@@H]6[C@@H]5CC[C@]5(C)[C@@H](C7=CC(=O)OC7)CC[C@]65O)C4)O[C@@H]3C)O[C@@H]2C)C[C@H](O)[C@@H]1O`, the Potency is 16.8 nM (active) and 19.2 nM (active).

As for `Nc1ccncc1`, the Potency result was “inactive”.

As for `CC(=O)[C@H]1CC[C@H]2[C@@H]3CC[C@H]4C[C@](C)(O)CC[C@]4(C)[C@H]3CC[C@]12C`, the Potency result is “inactive”.

As for `C[C@]12CCC(=O)C(O)=C1CC[C@@H]1[C@@H]2CC[C@]2(C)C(=O)CC[C@@H]12`, the Potency result was “inactive”.

With `Cc1sc2c(c1C)C(c1ccc(Cl)cc1)=N[C@@H](CC(=O)OC(C)(C)C)c1nnc(C)n1-2`, the Potency is 0.372 µM (active).

As for `Oc1cc(Cl)ccc1Oc1ccc(Cl)cc1Cl`, the Potency was 6.24 µM (active).

In the case of `C=C(C)[C@H]1Cc2c(ccc3c2O[C@@H]2COc4cc(OC)c(OC)cc4[C@@H]2C3=O)O1`, the Potency is 0.188 µM (active).

As for `CC[N+]1(C)CCCC(OC(=O)C(O)(c2ccccc2)c2ccccc2)C1` (centres undefined), the Potency entry is “inactive”.

For `O=c1[nH]c2ccccc2n1C1CCN(CCCC(c2ccc(F)cc2)c2ccc(F)cc2)CC1`, the Potency is 23.7 µM (active) and 5.78 µM (active).

As for `CCC(=O)C(CC(C)N(C)C)(c1ccccc1)c1ccccc1` (centres undefined), the Potency is 34.7 µM (active).

On to `CCOP(=S)(OCC)Oc1cc(C)nc(C(C)C)n1`, for which the Potency entry was “inactive”.

The next assay in a line: Primary qHTS for inhibitors of nuclear receptor binding SET domain protein 2 (NSD2) in an RCH-ACV wild type WT cells (2C) (AID 1645877). As to conditions: RCH-ACV (leukaemia line) NSD2 WT (2C) viability, CellTiter-Glo, 72 h; series mostly up to 44.9 µM.
`C=C1C[C@@H]2[C@H](CC[C@]3(C)C(=O)CC[C@@H]23)[C@@]2(C)C=CC(=O)C=C12`: the Potency is 11.9 µM (active) and 18.6 µM (active).

`C[C@]12C/C(=C/O)C(=O)C[C@@H]1CC[C@@H]1[C@@H]2CC[C@@]2(C)[C@H]1CC[C@]2(C)O`: the Potency is 23.7 µM (active).

Regarding `CC(=O)[C@H]1CC[C@H]2[C@@H]3CC[C@H]4C[C@H](O)CC[C@]4(C)[C@H]3C(=O)C[C@]12C`, the Potency result is “inactive”.

Take `N#CC(C#N)=Cc1ccc(O)c(O)c1`: the Potency was 10.6 µM (active).

`CC[N+](CC)(CC)CC`: the Potency result is “inactive”.

On to `Cc1ccc(S(=O)(=O)N[C@@H](CCCCN)C(=O)CCl)cc1`, for which the Potency entry was “inactive”.

Take `C[C@]12CC[C@H]3[C@@H](CCC4=CC(=O)CC[C@@H]43)[C@@H]1CC[C@@H]2OC(=O)CCc1ccccc1`: the Potency result was “inactive”.

Consider `Cc1ccc2c(c1)C1CN(C)CCC1N2` (centres undefined), for which the Potency entry was “inactive”.

Regarding `CC(C)(N)Cc1ccc(Cl)cc1`, the Potency entry is “inactive”.

With `CC(C)=CC1C(C(=O)OCc2cccc(Oc3ccccc3)c2)C1(C)C` (centres undefined), the Potency result is “inactive”.

As for `CC(C)(C)NCC(O)c1cc(Cl)c(N)c(Cl)c1` (centres undefined), the Potency entry was “inactive”.

As to `O=c1[nH]c2ccccc2n1CCCN1CCC(n2c(=O)[nH]c3cc(Cl)ccc32)CC1`, the Potency was 20.9 µM (active).

Regarding `CC1NCCOC1c1ccccc1` (centres undefined), the Potency result was “inactive”.

On to `C[C@H]1O[C@@H](O[C@H]2[C@@H](O)C[C@H](O[C@H]3[C@@H](O)C[C@H](O[C@H]4CC[C@@]5(C)[C@H](CC[C@@H]6[C@@H]5CC[C@]5(C)[C@@H](C7=CC(=O)OC7)CC[C@]65O)C4)O[C@@H]3C)O[C@@H]2C)C[C@H](O)[C@@H]1O`, for which the Potency is 42.2 nM (active) and 85.8 nM (active).

In the case of `Nc1ccncc1`, the Potency entry is “inactive”.

For the molecule `CC(=O)[C@H]1CC[C@H]2[C@@H]3CC[C@H]4C[C@](C)(O)CC[C@]4(C)[C@H]3CC[C@]12C`, the Potency entry is “inactive”.

As to `c1ccc(C2CC2)c(OCC2=NCCN2)c1`, the Potency entry is “inactive”.

As for `C[C@]12CCC(=O)C(O)=C1CC[C@@H]1[C@@H]2CC[C@]2(C)C(=O)CC[C@@H]12`, the Potency entry is “inactive”.

On to `Cc1sc2c(c1C)C(c1ccc(Cl)cc1)=N[C@@H](CC(=O)OC(C)(C)C)c1nnc(C)n1-2`, for which the Potency was 0.263 µM (active).

`COc1ccc2c(c1OC)CN1CCc3cc4c(cc3C1C2)OCO4` (centres undefined): the Potency is 10.6 µM (active).

On to `Oc1cc(Cl)ccc1Oc1ccc(Cl)cc1Cl`, for which the Potency was 6.24 µM (active).

With `CNC(=O)c1ccc(N2C(=S)N(c3ccc(C#N)c(C(F)(F)F)c3)C(=O)C23CCC3)cc1F`, the Potency was 16.6 µM (active).

With `C=C(C)[C@H]1Cc2c(ccc3c2O[C@@H]2COc4cc(OC)c(OC)cc4[C@@H]2C3=O)O1`, the Potency is 0.15 µM (active).

On to `CC[N+]1(C)CCCC(OC(=O)C(O)(c2ccccc2)c2ccccc2)C1` (centres undefined), for which the Potency entry was “inactive”.

Regarding `O=c1[nH]c2ccccc2n1C1CCN(CCCC(c2ccc(F)cc2)c2ccc(F)cc2)CC1`, the Potency was 16.8 µM (active) and 5.78 µM (active).

On to `CCC(=O)C(CC(C)N(C)C)(c1ccccc1)c1ccccc1` (centres undefined), for which the Potency was 30.9 µM (active).

In the case of `CCOP(=S)(OCC)Oc1cc(C)nc(C(C)C)n1`, the Potency result was “inactive”.
